Assay results published in publication PMC5540273 (PLoS ONE, 2017).
Like-named read-outs stand apart in the source and are kept apart here.

Key:
[1] = test system: GRK7; conditions: concentration: 1 μM, replicates: in singlicate; n = 1
[2] = test system: GSK3A; conditions: concentration: 1 μM, replicates: in singlicate; n = 1
[3] = test system: GSK3B; conditions: n = 1
[4] = test system: T1, HASPIN; conditions: concentration: 1 μM, replicates: in singlicate; n = 1
T1 construct: gene GSG2

[5] = test system: HCK; conditions: concentration: 1 μM, replicates: in singlicate; n = 1
[6] = test system: HIPK1; conditions: concentration: 1 μM, replicates: in singlicate; n = 1
[7] = test system: HIPK2; conditions: concentration: 1 μM, replicates: in singlicate; n = 1
[8] = test system: HIPK3; conditions: concentration: 1 μM, replicates: in singlicate; n = 1
[9] = test system: HIPK4; conditions: concentration: 1 μM, replicates: in singlicate; n = 1
[10] = test system: HPK1; conditions: concentration: 1 μM, replicates: in singlicate; n = 1
[11] = concentration: 1 μM, replicates: in singlicate
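Also: KINOMEscan kinase panel screen.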

Compound: Cc1cccc(-c2nc(-c3ccc(S(C)(=O)=O)cc3)sc2-c2ccnc(NCCc3ccccc3)c2)c1
- %Inh [1]: 7%
- %Inh [2]: 0%
- %Inh [3, 11]: 0%
- %Inh [4]: 42%
- %Inh [5]: 0%
- %Inh [6]: 15%
- %Inh [7]: 0%
- %Inh [8]: 6%
- %Inh [9]: 8%
- %Inh [10]: 11%

Compound: CS(=O)(=O)c1ccc(-c2c(-c3ncn[nH]3)sc(N3CCOCC3)c2C#N)cc1
- %Inh [1]: 43%
- %Inh [2]: 0%
- %Inh [3, 11]: 24%
- %Inh [4]: 0%
- %Inh [5]: 43%
- %Inh [6]: 38%
- %Inh [7]: 24%
- %Inh [8]: 28%
- %Inh [9]: 8%
- %Inh [10]: 0%

Compound: Cc1cccc(-c2nc(Nc3cccc(C(N)=O)c3)c3ccccc3n2)n1 [GW876019]
- %Inh [1]: 9%
- %Inh [2]: 16%
- %Inh [3, 11]: 12%
- %Inh [4]: 14%
- %Inh [5]: 24%
- %Inh [6]: 44%
- %Inh [7]: 43%
- %Inh [8]: 2%
- %Inh [9]: 0%
- %Inh [10]: 36%

Compound: Nc1ncnc2[nH]c(-c3ccccc3)nc12 [AH5015]
- %Inh [1]: 0%
- %Inh [2]: 21%
- %Inh [3, 11]: 23%
- %Inh [4]: 59%
- %Inh [5]: 0%
- %Inh [6]: 19%
- %Inh [7]: 0%
- %Inh [8]: 39%
- %Inh [9]: 21%
- %Inh [10]: 39%

Compound: COc1ccc2nc(-c3cccc(C)n3)nc(Nc3ccncc3)c2c1 [GSK204919]
- %Inh [1]: 0%
- %Inh [2]: 0%
- %Inh [3, 11]: 19%
- %Inh [4]: 15%
- %Inh [5]: 0%
- %Inh [6]: 0%
- %Inh [7]: 0%
- %Inh [8]: 11%
- %Inh [9]: 0%
- %Inh [10]: 28%

Compound: Cn1cncc1-c1ccc2ncnc(Nc3ccc(OCc4ccccc4)cc3)c2c1 [GW320571]
- %Inh [1]: 0%
- %Inh [2]: 0%
- %Inh [3, 11]: 4%
- %Inh [4]: 10%
- %Inh [5]: 0%
- %Inh [6]: 41%
- %Inh [7]: 49%
- %Inh [8]: 51%
- %Inh [9]: 13%
- %Inh [10]: 32%

Compound: COC(=O)c1c(-c2ccccc2)c2cc(OC)ccc2c(=O)n1Cc1ccccc1
- %Inh [1]: 24%
- %Inh [2]: 14%
- %Inh [3, 11]: 18%
- %Inh [4]: 3%
- %Inh [5]: 22%
- %Inh [6]: 7%
- %Inh [7]: 11%
- %Inh [8]: 3%
- %Inh [9]: 0%
- %Inh [10]: 0%

Compound: Cn1ccc2ncnc(Oc3ccc(Nc4nc5ccccc5[nH]4)cc3)c21
- %Inh [1]: 0%
- %Inh [2]: 12%
- %Inh [3, 11]: 0%
- %Inh [4]: 50%
- %Inh [5]: 8%
- %Inh [6]: 17%
- %Inh [7]: 0%
- %Inh [8]: 0%
- %Inh [9]: 9%
- %Inh [10]: 0%

Compound: COc1ccccc1CNC(=O)c1cc(C(=O)c2ccccc2C)c[nH]1 [GSK364507]
- %Inh [1]: 0%
- %Inh [2]: 15%
- %Inh [3, 11]: 0%
- %Inh [4]: 0%
- %Inh [5]: 0%
- %Inh [6]: 0%
- %Inh [7]: 0%
- %Inh [8]: 10%
- %Inh [9]: 0%
- %Inh [10]: 26%

Compound: COc1cc2ncn(-c3cc(OCC4CCCO4)c(C(N)=O)s3)c2cc1OC (centres unmarked) [GSK204607]
- %Inh [1]: 0%
- %Inh [2]: 20%
- %Inh [3, 11]: 0%
- %Inh [4]: 26%
- %Inh [5]: 0%
- %Inh [6]: 7%
- %Inh [7]: 0%
- %Inh [8]: 17%
- %Inh [9]: 52%
- %Inh [10]: 15%

Compound: Cc1csc(-c2nc(Nc3ccncc3)c3ccccc3n2)n1 [GW869640]
- %Inh [1]: 17%
- %Inh [2]: 0%
- %Inh [3, 11]: 46%
- %Inh [4]: 87%
- %Inh [5]: 23%
- %Inh [6]: 7%
- %Inh [7]: 23%
- %Inh [8]: 36%
- %Inh [9]: 7%
- %Inh [10]: 3%

Compound: Cc1cc(N2Cc3ccccc3C2)nc(Nc2ccc(S(=O)(=O)N3CCOCC3)cc2)n1.Cl [GSK1669917]
- %Inh [1]: 0%
- %Inh [2]: 0%
- %Inh [3, 11]: 0%
- %Inh [4]: 0%
- %Inh [5]: 0%
- %Inh [6]: 0%
- %Inh [7]: 0%
- %Inh [8]: 0%
- %Inh [9]: 0%
- %Inh [10]: 34%

Compound: O=C1NC(=O)C(N2CCc3ccccc32)=C1c1ccccc1Cl [SB-373598]
- %Inh [1]: 0%
- %Inh [2]: 4%
- %Inh ([3]; 1 µM): 27%
- %Inh [4]: 100%
- %Inh [5]: 0%
- %Inh [6]: 30%
- %Inh [7]: 24%
- %Inh [8]: 13%
- %Inh [9]: 12%
- %Inh [10]: 0%

Compound: COc1ccc(Nc2nccc(-c3cccc(NC(=O)c4cc5cc(F)ccc5[nH]4)c3)n2)cc1 [GSK1229782]
- %Inh [1]: 0%
- %Inh [2]: 31%
- %Inh [3, 11]: 0%
- %Inh [4]: 39%
- %Inh [5]: 0%
- %Inh [6]: 0%
- %Inh [7]: 46%
- %Inh [8]: 0%
- %Inh [9]: 36%
- %Inh [10]: 65%

Compound: Cl.Oc1ccc(-c2nc(-c3ccccc3)[nH]c2-c2ccncc2)cc1 [SB-428218]
- %Inh [1]: 0%
- %Inh [2]: 11%
- %Inh [3, 11]: 0%
- %Inh [4]: 15%
- %Inh [5]: 0%
- %Inh [6]: 5%
- %Inh [7]: 16%
- %Inh [8]: 1%
- %Inh [9]: 0%
- %Inh [10]: 38%

Compound: COc1ccccc1-c1ccc2c(NC(=O)C3CC3)n[nH]c2n1 [SB-711239]
- %Inh [1]: 0%
- %Inh [2]: 6%
- %Inh ([3]; 1 µM): 0%
- %Inh [4]: 41%
- %Inh [5]: 0%
- %Inh [6]: 0%
- %Inh [7]: 0%
- %Inh [8]: 1%
- %Inh [9]: 0%
- %Inh [10]: 41%

Compound: Cc1ccc(NC(=O)Nc2cccc(Cl)c2)cc1-c1ccc(C(=O)Nc2ccncc2)cc1 [GSK1398468]
- %Inh [1]: 0%
- %Inh [2]: 22%
- %Inh [3, 11]: 4%
- %Inh [4]: 0%
- %Inh [5]: 0%
- %Inh [6]: 0%
- %Inh [7]: 0%
- %Inh [8]: 3%
- %Inh [9]: 0%
- %Inh [10]: 40%

Compound: COc1ccc(Nc2nccc(NCCNC(=O)Nc3ccccc3F)n2)cc1 [GSK1379901]
- %Inh [1]: 0%
- %Inh [2]: 30%
- %Inh [3, 11]: 13%
- %Inh [4]: 0%
- %Inh [5]: 0%
- %Inh [6]: 0%
- %Inh [7]: 0%
- %Inh [8]: 7%
- %Inh [9]: 0%
- %Inh [10]: 36%

Compound: COc1cccc(NC(=O)NC2CCN(c3ccnc(Nc4ccc(F)cc4)n3)C2)c1 (centres unmarked) [GSK1379721]
- %Inh [1]: 0%
- %Inh [2]: 21%
- %Inh [3, 11]: 10%
- %Inh [4]: 0%
- %Inh [5]: 0%
- %Inh [6]: 0%
- %Inh [7]: 0%
- %Inh [8]: 7%
- %Inh [9]: 0%
- %Inh [10]: 59%

Compound: Cc1cccc(-c2nc(C)cc(Nc3ccncc3)n2)n1 [GSK257997]
- %Inh [1]: 0%
- %Inh [2]: 27%
- %Inh [3, 11]: 17%
- %Inh [4]: 31%
- %Inh [5]: 0%
- %Inh [6]: 0%
- %Inh [7]: 0%
- %Inh [8]: 7%
- %Inh [9]: 0%
- %Inh [10]: 34%
